Laboratory results published in the supplement of paper PMC8728848.
About 410 targets per protein were measured; listed, in parts, are those with the strongest signals and a random draw of the rest.

How the values were obtained:
Test in all cases: glycan array binding signal (z-score within array); higher = stronger binding
Details in all cases: glycan notation: IUPAC condensed, linker removed
Fuc(a1-2)Gal(b1-3)GalNAc = target: Fuc(a1-2)Gal(b1-3)GalNAc
Summary of the method: (§1)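 Glycan array data were curated from 3228 arrays in the Consortium for Functional Glycomics database and kept only where the protein sequence was available. Glycan names were converted to IUPAC-condensed notation, and columns mapping to the same glycan were averaged. The binding signal is a within-array Z-score, averaged across arrays of the same protein sequence at different concentrations or buffers and across linkers. Negative Z-scores can be read as non-binding.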

[1] = target: Fuc(a1-2)Gal(b1-3)GalNAc(b1-4)[Neu5Ac(a2-3)]Gal(b1-4)Glc
Summary of the method: as §1

[2] = target: Fuc(a1-2)Gal(b1-3)GlcNAc(b1-2)Man(a1-3)[Fuc(a1-2)Gal(b1-3)GlcNAc(b1-2)Man(a1-6)]Man(b1-4)GlcNAc(b1-4)GlcNAc
Summary of the method: as §1

[3] = target: Fuc(a1-2)Gal(b1-4)GlcNAc(b1-3)Gal(b1-4)GlcNAc
Summary of the method: as §1

[4] = target: Fuc(a1-2)Gal(b1-4)[Fuc(a1-3)]GlcNAc
Summary of the method: as §1

[5] = target: Fuc(a1-2)Gal(b1-4)[Fuc(a1-3)]GlcNAc(b1-3)Gal(b1-4)[Fuc(a1-3)]GlcNAc
Summary of the method: as §1

[6] = target: Fuc(a1-2)[Gal(a1-3)]Gal(b1-3)GalNAc(b1-3)Gal(a1-4)Gal(b1-4)Glc
Summary of the method: as §1

[7] = target: Fuc(a1-2)[Gal(a1-3)]Gal(b1-3)GlcNAc(b1-3)GalNAc
Summary of the method: as §1

[8] = target: Fuc(a1-2)[Gal(a1-3)]Gal(b1-4)[Fuc(a1-3)]Glc
Summary of the method: as §1

[9] = target: Fuc(a1-2)[GalNAc(a1-3)]Gal
Summary of the method: as §1

[10] = target: Fuc(a1-2)[GalNAc(a1-3)]Gal(b1-4)GlcNAc(b1-2)Man
Summary of the method: as §1

[11] = target: Fuc(a1-3)[Gal(b1-4)]GlcNAc(b1-3)Gal(b1-3)[Fuc(a1-4)]GlcNAc
Summary of the method: as §1

Gal(a1-3)Gal(b1-4)GlcNAc = target: Gal(a1-3)Gal(b1-4)GlcNAc
Summary of the method: as §1

[12] = target: Gal(a1-3)Gal(b1-4)GlcNAc(b1-2)Man
Summary of the method: as §1

Gal(a1-4)Gal(b1-4)GlcNAc = target: Gal(a1-4)Gal(b1-4)GlcNAc
Summary of the method: as §1

[13] = target: Gal(a1-4)Gal(b1-4)GlcNAc(b1-2)Man(a1-3)[Gal(a1-4)Gal(b1-4)GlcNAc(b1-2)Man(a1-6)]Man(b1-4)GlcNAc(b1-4)GlcNAc
Summary of the method: as §1

[14] = target: Gal(b1-3)GlcNAc(b1-2)Man(a1-3)[GlcNAc(b1-4)][Gal(b1-3)GlcNAc(b1-2)Man(a1-6)]Man(b1-4)GlcNAc(b1-4)GlcNAc
Summary of the method: as §1

[15] = target: Gal(b1-3)GlcNAc(b1-2)[Gal(b1-3)GlcNAc(b1-6)]Man(a1-6)[Gal(b1-3)GlcNAc(b1-2)Man(a1-3)]Man(b1-4)GlcNAc(b1-4)GlcNAc
Summary of the method: as §1

[16] = target: Gal(b1-3)GlcNAc(b1-3)GalNAc
Summary of the method: as §1

[17] = target: Gal(b1-3)[Fuc(a1-4)]GlcNAc(b1-2)Man(a1-3)[Gal(b1-3)[Fuc(a1-4)]GlcNAc(b1-2)Man(a1-6)]Man(b1-4)GlcNAc(b1-4)[Fuc(a1-6)]GlcNAc
Summary of the method: as §1

[18] = target: Gal(b1-4)GlcNAc(b1-2)Man(a1-3)[GlcNAc(b1-2)Man(a1-6)]Man(b1-4)GlcNAc(b1-4)GlcNAc
Summary of the method: as §1

[19] = target: Gal(b1-4)GlcNAc(b1-2)[Gal(b1-4)GlcNAc(b1-6)]Man(a1-6)[Gal(b1-4)GlcNAc(b1-2)Man(a1-3)]Man(b1-4)GlcNAc(b1-4)[Fuc(a1-6)]GlcNAc
Summary of the method: as §1

[20] = target: Gal(b1-4)GlcNAc(b1-2)[Gal(b1-4)GlcNAc(b1-6)]Man(a1-6)[GlcNAc(b1-4)][Gal(b1-4)GlcNAc(b1-2)[Gal(b1-4)GlcNAc(b1-4)]Man(a1-3)]Man(b1-4)GlcNAc(b1-4)[Fuc(a1-6)]GlcNAc
Summary of the method: as §1

[21] = target: Gal(b1-4)GlcNAc(b1-3)Gal(b1-4)GlcNAc(b1-3)Gal(b1-4)GlcNAc(b1-3)Gal(b1-4)GlcNAc(b1-2)Man(a1-3)[Gal(b1-4)GlcNAc(b1-3)Gal(b1-4)GlcNAc(b1-3)Gal(b1-4)GlcNAc(b1-3)Gal(b1-4)GlcNAc(b1-2)Man(a1-6)]Man(b1-4)GlcNAc(b1-4)[Fuc(a1-6)]GlcNAc
Summary of the method: as §1

[22] = target: Gal3S(b1-4)[Fuc(a1-3)]Glc6S
Summary of the method: as §1

GalNAc(b1-3)GlcNAc = target: GalNAc(b1-3)GlcNAc
Summary of the method: as §1

GalNAc(b1-4)Gal(b1-4)Glc = target: GalNAc(b1-4)Gal(b1-4)Glc
Summary of the method: as §1

[23] = target: GlcNAc(a1-4)Gal(b1-4)GlcNAc(b1-3)Gal(b1-4)GlcNAc(b1-3)Gal(b1-4)GlcNAc
Summary of the method: as §1

[24] = target: GlcNAc(b1-3)Gal(b1-4)GlcNAc(b1-3)Gal(b1-4)GlcNAc(b1-3)Gal(b1-4)GlcNAc(b1-2)Man(a1-3)[GlcNAc(b1-3)Gal(b1-4)GlcNAc(b1-3)Gal(b1-4)GlcNAc(b1-3)Gal(b1-4)GlcNAc(b1-2)Man(a1-6)]Man(b1-4)GlcNAc(b1-4)[Fuc(a1-6)]GlcNAc
Summary of the method: as §1

[25] = target: GlcNAc(b1-3)Gal(b1-4)GlcNAc(b1-3)Gal(b1-4)GlcNAc(b1-3)Gal(b1-4)GlcNAc(b1-3)Gal(b1-4)GlcNAc(b1-2)Man(a1-3)[GlcNAc(b1-3)Gal(b1-4)GlcNAc(b1-3)Gal(b1-4)GlcNAc(b1-3)Gal(b1-4)GlcNAc(b1-3)Gal(b1-4)GlcNAc(b1-2)Man(a1-6)]Man(b1-4)GlcNAc(b1-4)GlcNAc
Summary of the method: as §1

GlcNAc(b1-3)Man = target: GlcNAc(b1-3)Man
Summary of the method: as §1

[26] = target: GlcNAc(b1-4)GlcNAc(b1-4)GlcNAc(b1-4)GlcNAc(b1-4)GlcNAc
Summary of the method: as §1

Kdn(a2-3)Gal(b1-3)GalNAc = target: Kdn(a2-3)Gal(b1-3)GalNAc
Summary of the method: as §1

[27] = target: Man(a1-3)[Man(a1-6)]Man(a1-6)[Man(a1-3)]Man
Summary of the method: as §1

[28] = target: Neu5Ac(a2-3)Gal(b1-3)GlcNAc(b1-2)Man(a1-3)[Neu5Ac(a2-3)Gal(b1-3)GlcNAc(b1-2)Man(a1-6)]Man(b1-4)GlcNAc(b1-4)GlcNAc
Summary of the method: as §1

[29] = target: Neu5Ac(a2-3)Gal(b1-4)GlcNAc(b1-3)Gal(b1-4)GlcNAc(b1-3)GalNAc
Summary of the method: as §1

[30] = target: Neu5Ac(a2-3)Gal(b1-4)[Fuc(a1-3)]GlcNAc(b1-2)Man
Summary of the method: as §1

[31] = target: Neu5Ac(a2-3)Gal(b1-4)[Fuc(a1-3)]GlcNAc(b1-3)GalNAc
Summary of the method: as §1

[32] = target: Neu5Ac(a2-3)Gal6S(b1-4)GlcNAc
Summary of the method: as §1

[33] = target: Neu5Ac(a2-6)Gal(b1-4)GlcNAc(b1-2)Man(a1-3)[Man(a1-6)]Man(b1-4)GlcNAc(b1-4)GlcNAc
Summary of the method: as §1

[34] = target: Neu5Ac(a2-6)Gal(b1-4)GlcNAc(b1-3)Gal(b1-4)GlcNAc(b1-3)Gal(b1-4)GlcNAc
Summary of the method: as §1

[35] = target: Neu5Ac(a2-6)Gal(b1-4)GlcNAc(b1-3)Gal(b1-4)[Fuc(a1-3)]GlcNAc(b1-3)Gal(b1-4)[Fuc(a1-3)]GlcNAc
Summary of the method: as §1

[36] = target: Neu5Ac(a2-6)Gal(b1-4)GlcNAc(b1-6)[Gal(b1-3)]GalNAc
Summary of the method: as §1

[37] = target: Neu5Ac(a2-8)Neu5Ac(a2-8)Neu5Ac(a2-3)[Gal(b1-3)GalNAc(b1-4)]Gal(b1-4)Glc
Summary of the method: as §1

[38] = target: Neu5Gc(a2-3)Gal(b1-4)GlcNAc(b1-3)Gal(b1-4)GlcNAc(b1-2)Man(a1-3)[Neu5Gc(a2-3)Gal(b1-4)GlcNAc(b1-3)Gal(b1-4)GlcNAc(b1-2)Man(a1-6)]Man(b1-4)GlcNAc(b1-4)GlcNAc
Summary of the method: as §1

[39] = target: Neu5Gc(b2-6)Gal(b1-4)GlcNAc
Summary of the method: as §1

B1: Thrombomodulin Extracellular (Mus musculus), P15306 (protein)
chain: MLGIFFLGVLAPASLGLSALAKLQPTGSQCVEHECFALFQGPATFLDASQACQRLQGHLMTVRSSVAADVISLLLSQSSMDLGPWIGLQLPQGCDDPVHLGPLRGFQWVTGDNHTSYSRWARPNDQTAPLCGPLCVTVSTATEAAPGEPAWEEKPCETETQGFLCEFYFTASCRPLTVNTRDPEAAHISSTYNTPFGVSGADFQTLPVGSSAAVEPLGLELVCRAPPGTSEGHWAWEATGAWNCSVENGGCEYLCNRSTNEPRCLCPRDMDLQADGRSCARPVVQSCNELCEHFCVSNAEVPGSYSCMCETGYQLAADGHRCEDVDDCKQGPNPCPQLCVNTKGGFECFCYDGYELVDGECVELLDPCFGSNCEFQCQPVSPTDYRCICAPGFAPKPDEPHKCEMFCNETSCPADCDPNSPTVCECPEGFILDEGSVCTDIDECSQGECFTSECRNFPGSYECICGPDTALAGQISKDCDPIPVREDTKEEEGSGEPPVSPTPGSPTGPPSARPVHSGVLIGISIASLSLVVALLALLCHLRKKQGAARAELEYKCASSAKEVVLQHVRTDRTLQKF
- glycan array binding signal (z-score) (Fuc(a1-2)Gal(b1-3)GalNAc): -0.717
- glycan array binding signal (z-score) [1]: -0.952
- glycan array binding signal (z-score) [2]: 2.48
- glycan array binding signal (z-score) [3]: 0.406
- glycan array binding signal (z-score) [4]: -0.221
- glycan array binding signal (z-score) [5]: 0.048
- glycan array binding signal (z-score) [6]: 1.38
- glycan array binding signal (z-score) [7]: 2.8
- glycan array binding signal (z-score) [8]: -1.18
- glycan array binding signal (z-score) [9]: -0.162
- glycan array binding signal (z-score) [10]: 1.79
- glycan array binding signal (z-score) [11]: -0.513
- glycan array binding signal (z-score) (Gal(a1-3)Gal(b1-4)GlcNAc): -0.81
- glycan array binding signal (z-score) [12]: -2.66
- glycan array binding signal (z-score) (Gal(a1-4)Gal(b1-4)GlcNAc): -0.239
- glycan array binding signal (z-score) [13]: 1.73
- glycan array binding signal (z-score) [14]: 0.655
- glycan array binding signal (z-score) [15]: 0.399
- glycan array binding signal (z-score) [16]: -0.059
- glycan array binding signal (z-score) [17]: 2.94
- glycan array binding signal (z-score) [18]: -1.49
- glycan array binding signal (z-score) [19]: -0.135
- glycan array binding signal (z-score) [20]: -0.329
- glycan array binding signal (z-score) [21]: 2.27
- glycan array binding signal (z-score) [22]: 2.97
- glycan array binding signal (z-score) (GalNAc(b1-3)GlcNAc): -0.126
- glycan array binding signal (z-score) (GalNAc(b1-4)Gal(b1-4)Glc): 3.27
- glycan array binding signal (z-score) [23]: 2.52
- glycan array binding signal (z-score) [24]: 1.85
- glycan array binding signal (z-score) [25]: -0.332
- glycan array binding signal (z-score) (GlcNAc(b1-3)Man): 0.187
- glycan array binding signal (z-score) [26]: 1.75
- glycan array binding signal (z-score) (Kdn(a2-3)Gal(b1-3)GalNAc): -0.442
- glycan array binding signal (z-score) [27]: 2.92
- glycan array binding signal (z-score) [28]: 2.55
- glycan array binding signal (z-score) [29]: -0.036
- glycan array binding signal (z-score) [30]: -1.17
- glycan array binding signal (z-score) [31]: 2.09
- glycan array binding signal (z-score) [32]: -0.167
- glycan array binding signal (z-score) [33]: 2.56
- glycan array binding signal (z-score) [34]: -0.19
- glycan array binding signal (z-score) [35]: -0.473
- glycan array binding signal (z-score) [36]: -1.23
- glycan array binding signal (z-score) [37]: 2.49
- glycan array binding signal (z-score) [38]: 1.29
- glycan array binding signal (z-score) [39]: -0.009
